Measurements taken from PubChem BioAssay (NCATS).
Inconclusive results are not listed. Where a call stands in place of a potency, no number is given. Active and inactive are the calls of the source. The call rests on the fitted dose curve; in most records, active means well fitted inhibition curve with a large enough effect; inconclusive means small, poorly fitted or top-dose-only effect; inactive means flat fitted curve, though single readings scatter.

The compounds below were run against Calcium and integrin-binding protein 1 (Homo sapiens) (UniProt Q99828) (assay: Primary qHTS for Identification of Calcium Integrin Binding Protein 1 (CIB1) Competitor (AID 1508620;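 further: GST tagged CIB1 binding a fluorescein labelled alphaIIb integrin peptide tracer; top concentration of the series differs between compounds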)). Settings: CIB1-GST / FITC-alphaIIb peptide fluorescence polarization; series mostly up to 114 µM.
How it was run: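 CIB1-GST (1 uM final) and compound incubated 15 min at room temperature before adding FITC-alphaIIb peptide tracer (100 nM final). Competition for binding read by fluorescence polarization (ex 480, em 540) after another 15 min at room temperature.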

Sequence of Calcium and integrin-binding protein 1 (Homo sapiens) (Q99828 whole entry, looked up): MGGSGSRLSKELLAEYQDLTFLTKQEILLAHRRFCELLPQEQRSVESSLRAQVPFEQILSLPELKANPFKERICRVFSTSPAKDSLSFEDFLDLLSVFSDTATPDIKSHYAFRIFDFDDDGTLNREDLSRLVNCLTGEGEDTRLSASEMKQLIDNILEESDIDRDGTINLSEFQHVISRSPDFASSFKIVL

Q: For FC(F)(F)c1cnc(N2CCN(C(=S)Nc3cc(Cl)ccn3)CC2)c(Cl)c1, which Potency is on record?
A: inactive

Q: How did the Potency turn out when O=C(OCC#CCSc1nnc(-c2cccc3ccccc23)o1)c1csc2ccccc12 was run?
A: inactive

Q: For N[C@@H](CCC(=O)O)C(=O)Nc1ccc(Cl)cc1C(=O)c1ccc[nH]1, which Potency is on record?
A: inactive

Q: With Cc1ccc(C[C@H](C(=O)O)N2C(=O)c3ccc(C(=O)O)cc3C2=O)c(C)c1 as the compound, how does the Potency read?
A: inactive

Q: How did the Potency turn out when O=C(Nc1ccc(-c2nc3ccccc3[nH]2)cc1)c1ccc2n[nH]nc2c1 was run?
A: inactive

Q: Cc1ccc(OCCn2c(CCNC(=O)c3cccc(Br)c3)nc3ccccc32)cc1 was tested. Which Potency did it give?
A: inactive

Q: How did the Potency turn out when COc1ccc(CNc2ccc(S(=O)(=O)Nc3nccs3)cc2)c(O)c1 was run?
A: inactive

Q: Which Potency does the source give for O=C1NS(=O)(=O)c2cc(Cl)ccc21 here?
A: inactive

Q: Which Potency does the source give for Cc1cc2c(s1)c1cnn(Cc3ccc(Cl)c(Cl)c3)c(=O)c1n2C here?
A: inactive

Q: Which Potency does the source give for Cc1cnc(-c2ccccc2CO)nc1NCC1CCN(c2cccnc2)CC1 here?
A: inactive

Q: FC(F)(F)c1ccccc1-c1nc(NCc2ccc(Cl)c(Cl)c2)c2ccccc2n1 was tested. Which Potency did it give?
A: inactive

Q: With CC(C)(C)c1ccc(C(=O)NCC(=O)OC(C(=O)Nc2cc(C(F)(F)F)ccc2Cl)c2ccccc2)cc1 (stereo not drawn) as the compound, how does the Potency read?
A: inactive

Q: Which Potency does the source give for CCOc1ccc(CCNC(=O)c2cc3sccc3n2Cc2ccccc2)cc1OCC here?
A: inactive

Q: COc1ccc(C2=Nn3c(nnc3-c3ccccc3Cl)SC2)cc1OC1CCCC1 was tested. Which Potency did it give?
A: inactive

Q: Which Potency does the source give for COc1cccc(OC)c1C1=Nn2c(nnc2-c2ccccc2O)SC1 here?
A: inactive

Q: For NC(=O)c1ccc(-c2noc(-c3cccc(Cl)c3)n2)cc1, which Potency is on record?
A: inactive

Q: With CC(=O)Nc1sc2c(c1-c1ccc(C)cc1)CCNC2 as the compound, how does the Potency read?
A: inactive

Q: With Cc1ccc(NC(=O)c2cnn3c(-c4ccccc4)cc(C)nc23)cc1 as the compound, how does the Potency read?
A: inactive

Q: COc1cccc(NS(=O)(=O)c2ccc(NCc3cccc(OC)c3O)cc2)c1 was tested. Which Potency did it give?
A: inactive

Q: How did the Potency turn out when Cc1ccnc(NC(=S)Nc2cccc(C(F)(F)F)c2)c1 was run?
A: inactive

Q: Which Potency does the source give for NC(=O)C1CCN(c2ncc(Br)cn2)CC1 here?
A: inactive

Q: With Clc1ccc(CSc2nc3ncc(Br)cc3[nH]2)cc1Cl as the compound, how does the Potency read?
A: inactive

Q: Cc1cc(-c2nc(Nc3ccc(F)c(F)c3)c3ccccc3n2)cc(C)n1 was tested. Which Potency did it give?
A: inactive
